From PubChem BioAssay come the findings set out here.

This test deals with Neuregulin-1 EGF-like domain. Kind of test: small molecules binding NRG1 EGF domain – biochemical, small-molecule microarray, 635 nm fluorescence, primary screen (AID 1081).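 Further: binding of the protein to compounds printed on small-molecule microarray slides.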 Particulars: higher = more signal.
For the compound `CCOC(=O)C=Cc1cc(F)ccc1O`, the composite z-score came to 0.398. For `[N-]=[N+]=Nc1ccccc1[C@@H]1OC(c2ccc(OCCCO)cc2)=N[C@]1(Cc1ccccc1)C(=O)NCc1ccccc1` the value was 1.2; for `Cc1ccccc1C(O)C1C=CC2C(=O)NC(=O)C2N1Nc1ccc(Cl)cc1Cl` (configuration not stated), 1.04. In turn, `COc1ccc([Si](C)(C)[C@H]2[C@H](CCO)O[C@@]3(C(=O)N(Cc4ccccc4)c4ccc(N5CCOC5=O)cc43)[C@@H]2C)cc1` returned a composite z-score of 0.828. With `COCC1C2CC[C@H]3C(OCc4ccc(OC)cc4)OC[C@]4(C)[C@H]3C2=C(CN4C(=O)OC(C)(C)C)[C@H](C)C1COC` (some centres not stated), the composite z-score stood at 1.18. As for `COCCOC(=O)N1C(=O)[C@@]2(c3cc(C#CC4(O)CCCCCC4)ccc31)[C@H](C(=O)N1CCN(c3ncccn3)CC1)[C@H]1C(=O)O[C@H](c3ccccc3)[C@H](c3ccccc3)N1[C@@H]2c1ccccc1OCCO`, the figure is 1.05; as for `COc1ccc(C(=O)Nc2cccc(CN3C(=O)[C@@]4(O[C@@H](CC(=O)N(CCO)Cc5ccccc5)[C@H]([Si](C)(C)c5ccc(OC)cc5)[C@H]4C)c4ccccc43)c2)cc1`, 1.09; as for `COCCOC(=O)N1C(=O)[C@@]2(c3cc(C#CCNC(N)=O)ccc31)[C@H](c1ccc(O)cc1)N1[C@H](c3ccccc3)[C@H](c3ccccc3)OC(=O)[C@H]1[C@@H]2C(N)=O`, -0.0682. As to `O=C1C2C=CC(C(O)c3cccc(O)c3)N(Nc3ccccc3)C2C(=O)N1c1ccccc1` (configuration not stated), the composite z-score worked out at 1.11. In turn, `COc1ccc([Si](C)(C)[C@@H]2[C@@H](CC(=O)N3Cc4ccccc4C[C@H]3CO)O[C@]3(C(=O)N(c4ccccc4)c4ccccc43)[C@H]2C)cc1` returned a composite z-score of 1.16.

For the compound `COc1ccc(C(O)C2C=CC3C(=O)N(c4ccccc4)C(=O)C3N2Nc2ccccc2F)cc1` (configuration not stated), the composite z-score is 1.18. `COCCOC(=O)N1C(=O)[C@@]2(c3cc(C#CCC(C(=O)OC)C(=O)OC)ccc31)[C@H](c1ccc(O)cc1)N1[C@H](c3ccccc3)[C@H](c3ccccc3)OC(=O)[C@H]1[C@@H]2C(=O)NC[C@H](O)c1ccccc1` had a composite z-score of 1.04. Compound `COCC(=C=CC[C@H](O)c1cccc(OCCO)c1)C[C@H](O)COCc1ccccc1` came in with a composite z-score of 1.31.

In turn, `C=C(C)[C@@H]1CC=C(C(O)C2C=CC3C(=O)N(c4ccccc4)C(=O)C3N2Nc2ccc(C#N)cc2)CC1` (some centres not stated) returned a composite z-score of 1.33. Take `COc1ccc(NC(=O)O[C@H]2[C@@H]3OC(=O)[C@H](Cc4cccc(Br)c4)C/C=C/C[C@@H](Cc4cccc(Br)c4)C(=O)O[C@H]3[C@@H](OC)O[C@@H]2CO)cc1`: the composite z-score was determined as 0.453. Compound `C=C(/C(=C/C[C@H](OC(=O)c1ccncc1)c1cccc(OCCO)c1)c1cnc2ccccc2c1)C(C)C` came in with a composite z-score of 0.884. Take `CS(=O)(=O)CCOC(=O)C1=CC(CCCO)=CC(C2CC2)N(Cc2cccc(OC(F)(F)F)c2)C=C1C(=O)OCCS(C)(=O)=O` (configuration not stated): the composite z-score amounted to 0.897. `NC(=O)[C@H]1[C@@H]2C(=O)O[C@@H](c3ccccc3)[C@@H](c3ccccc3)N2[C@@H](c2ccc(O)cc2)[C@]12C(=O)Nc1ccc(C#CC3=CCCCC3)cc12` registered a composite z-score of 1.25.

`[N-]=[N+]=NCc1ccccc1[C@@H]1OC(c2ccc(OCCCO)cc2)=N[C@]1(Cc1ccccc1)C(=O)NCCN1CCOCC1` displayed a composite z-score of 1.23. Turning to `COc1cc(C(O)C2C=CC3C(=O)N(Cc4ccccc4)C(=O)C3N2n2cnnc2)cc(OC)c1OC` (configuration not stated), the composite z-score came out at 1.14. `C=CCN1C(=O)[C@@]2(O[C@@H](CCO)[C@H]([Si](C)(C)c3ccc(OC)cc3)[C@H]2C)c2cc(N3CCOC3=O)ccc21` returned a composite z-score of 1.09. In turn, `CC(C)[C@H]1NC(=O)[C@@]23C(=O)N[C@@H](Cc4ccccc4)C2[C@H](C)[C@@]2(C)O[C@H]2C3/C=C/C/C=C\CNC(=O)[C@H](Cc2ccccc2)NC1=O` (some centres not stated) registered a composite z-score of 0.957. Take `O=C1C2C=CC(C(O)c3ccco3)N(Nc3ccccc3)C2C(=O)N1c1ccccc1` (configuration not stated): the composite z-score was 1.08. For `CC(C)C[C@@H]1NC(=O)[C@@]23C(=O)N[C@@H](Cc4ccccc4)C2[C@H](C)[C@@]2(C)O[C@H]2C3/C=C/C/C=C\CNC(=O)[C@@H](C)NC1=O` (some centres not stated) the value was -0.483; for `CCN(CC)c1ccc(N2CC=CC34O[C@@H]5/C=C\CCC(C)OC(=O)C5[C@H]3C(=O)N(C(C)CO)[C@@H]4C2=O)cc1` (some centres not stated), -0.527. `CO[C@H]1O[C@H](CO)[C@@H](OC(=O)c2ccc(Br)cc2)[C@@H]2OC(=O)[C@H](Cc3ccccc3)C/C=C/C[C@@H](Cc3ccccc3)C(=O)O[C@@H]12`: the composite z-score turned out to be 0.615.

In the case of `CC(C)C(CO)N1C(=O)[C@@H]2[C@H]3C(=O)OCC=C[C@H]3OC23C=CCN(C(C)(C)C)C(=O)[C@@H]13` (some centres not stated), the composite z-score is -1.03.
